TSHR antag = antagonists of human thyroid stimulating hormone receptor | P16473 | TSHR-expressing cells, TSH-stimulated cAMP HTRF, 2 h; active compounds read low | activity change, negative = inhibition, % at 11.5 µM | 330,000 compounds, 0.2% hits;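 active = activity change below a set negative limit, meaning inhibition stronger than a set level, cut at about -70% in these data; inconclusive = activity change between two set negative limits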; note: % is set by controls: 0 for no effect and ±100 for the full control effect
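Freshly harvested TSHR cells receive pin-tooled compound, then EC80 TSH at 4nM final. After 2 hours at 37 deg C, antibody in lysis buffer and cAMP-d2 are added; 30 minutes at ambient temperature precede the HTRF read.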
D3 ag = agonists of human D3 dopamine receptor; D3R DiscoveRx beta-arrestin cells, luminescence, 90 min; P35462; max activation, %; 410,000 compounds, 0.58% hits; AID 652048; in the data active = max activation above about 30%; note: 0% is about no effect
Target sequence (P35462 whole entry, looked up): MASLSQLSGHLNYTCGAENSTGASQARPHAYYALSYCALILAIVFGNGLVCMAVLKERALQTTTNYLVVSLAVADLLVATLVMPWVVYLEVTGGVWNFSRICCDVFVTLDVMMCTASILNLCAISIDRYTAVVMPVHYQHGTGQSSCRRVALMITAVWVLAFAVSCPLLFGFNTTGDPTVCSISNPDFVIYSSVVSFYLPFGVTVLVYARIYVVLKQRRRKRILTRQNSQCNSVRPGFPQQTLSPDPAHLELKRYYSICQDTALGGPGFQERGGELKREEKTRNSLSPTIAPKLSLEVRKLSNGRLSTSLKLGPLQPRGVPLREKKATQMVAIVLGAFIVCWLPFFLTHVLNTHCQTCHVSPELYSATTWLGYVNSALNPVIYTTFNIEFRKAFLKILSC
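Agonist-mode cell screen: cells plated at 1500/well and incubated overnight at 37 °C, then exposed to library compounds for 90 min at 37 °C. Detection reagent was added for 30–60 min at room temperature, and luminescence was read.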
DRD3 antagonist = antagonists of human D3 dopamine receptor | D3R cells, DiscoveRx beta-arrestin luminescence, antagonist mode; active compounds read low | max response, negative = inhibition, % | 360,000 compounds, 2.5% hits | AID 652054; in the data active = max response below about -50%; inconclusive = no clear call, values can overlap the other calls; note: % is set by controls: 0 for no effect and ±100 for the full control effect
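Cells expressing the human receptor were seeded at 1500 cells/well, incubated overnight at 37 degrees C in 5% CO2, then exposed to library compounds with dopamine controls for 90 minutes at 37 degrees C before luminescent detection.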
B2AR arrestin = agonists driving beta-arrestin recruitment to human beta2-adrenergic receptor; 330,000 compounds, 0.02% hits; beta-arrestin recruitment to beta2AR, cell-based reporter; Potency, µM (titrated, usually from 46.1 µM), inactives show top-dose activation, usual class: activators; active = well fitted activation curve with a large enough effect; inconclusive = small, poorly fitted or top-dose-only effect;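 note: potency is the fitted concentration of half-maximal effect; 0% = DMSO controls and full agonism = EC100 isoproterenol or metaproterenol; nearly all actives have a fitted effect of over 65% in size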
* marks the source's active call; other numbers are inactive results; ? = inconclusive; . = not tested or not shown. Compounds with a hit are over-represented: about 2.9% of the library has one in this group of screens.

SMILES	TSHR antag	D3 ag	DRD3 antagonist	B2AR arrestin
Cc1ccsc1C(=O)C1CCCN(Cc2cccn2-c2ccc(Cl)cn2)C1 (centres undefined)	14	-12	-67*	-1%
COc1ccc2cc3cc(C(=O)NCc4ccco4)oc3nc2c1	-2	-2	-19	0%
NNC(=O)CN1C(c2ccc(Br)cc2)=Nc2ccc(Br)cc2C1c1ccccc1 (centres undefined)	-5	-49	-55*	0%
O=C(NC(c1ccc(Cl)cc1)c1ccsc1)C1CCN(Cc2cccc(Cl)c2)CC1 (centres undefined)	.	-18	-50*	.
S=c1[nH]nc(Cc2cccc3ccccc23)n1-c1ccccc1	-8	-1	-51*	0%
CCCCCNCc1cccc(Br)c1	-1	-31	-63*	-1%
Cc1ccc(CC(NC(=O)c2ccc(C)cc2)C(=O)O)cc1 (centres undefined)	7	8	0	0%
CC(C)(C)C(=O)/C(=C/c1ccncc1)n1cncn1	21	-10	-56*	0%
CCOc1ccccc1NC(=O)Cn1nc2c3cc(F)ccc3n(Cc3cccc(C)c3)cc-2c1=O	.	0	.	.
CCOc1ccc(OCCN2CCCCC2)cc1	9	-8	-18	-1%
O=C(CCCCn1c(=O)c2ccccc2n(Cc2ccc(Cl)cc2)c1=O)NCc1ccccc1Cl	.	-1	.	.
Cc1cc2oc(=O)cc(CN3CCCC3)c2cc1Cl	.	-8	?	.
CN(C)CCN1CCN(C2CN(C3CCCCC3)S(=O)(=O)C2)CC1 (centres undefined)	.	1	?	.
COc1ccc(C(=O)NC(NC(=S)Nc2ccc(S(N)(=O)=O)cc2)C(Cl)(Cl)Cl)cc1 (centres undefined)	7	-2	-75*	0%
COc1ccc(-c2cc3c(=O)n(CC(=O)NCc4cccnc4)nc(C)n3n2)cc1	-139*	-13	-9	-1%
Cc1cccc(C)c1NC(=O)C(NC(=O)c1ccccn1)c1ccccc1[N+](=O)[O-] (centres undefined)	1	4	10	0%
COc1ccc([C@H]2C[C@H](O)[C@@H](n3cc(-c4ccc(F)cc4)nn3)CN2C(=O)c2cccs2)cc1	.	71*	5	.
Cc1ccc(NC(=O)CSc2nnc(-c3ccco3)c(-c3ccco3)n2)cc1	-9	-1	-60*	0%
CCOC(=O)c1ccc(NC(=O)c2ccc(CN3CCc4ccccc4C3)cc2)cc1	-40	-16	?	-1%
Cc1ccc(NC(=O)CSc2nnc(C)n3c2cc2sccc23)c(C)c1	.	-22	.	.
N#C/C(=C/c1ccc(N2CCOCC2)o1)c1ccc(Br)cc1	7	-11	-22	9%
CCN1CCN(Cc2c(C)[nH]c3ccc(OC)cc3c2=O)CC1	3	3	-53*	0%
O=S1(=O)c2ccccc2N(Cc2cccc(Cl)c2)c2ccccc21	.	-24	.	.
COc1ccc2cc3c(N)c(C(=O)NCc4ccco4)sc3nc2c1	46	-3	-55*	0%
CSCC(C)N1CCC(n2nccc2NC(=O)CCCc2ccccc2)CC1 (centres undefined)	3	-7	1	0%
SMILES	TSHR antag	D3 ag	DRD3 antagonist	B2AR arrestin
COc1cc(OC)c(NC(=O)Cn2c(=O)c(C(F)(F)F)nc3ccccc32)cc1Cl	.	8	.	.
O=C1OCCN1C(=O)[C@H]1[C@H](c2ccc(Cl)cc2)C(c2ccccc2)=NN1c1ccccc1	64	4	-2	0%
CCOC(=O)N1CCC(NC(=O)c2cc(C)c3c(C)nn(-c4ccccc4)c3n2)CC1	2	46*	3	0%
Cc1sc2nc(C)n(/N=C/c3ccc(O)cc3O)c(=O)c2c1C	-12	1	20	-1%
CCOC(=O)C1CCCN(C(=O)Cn2cnc3c2c(=O)n(C)c(=O)n3C)C1 (centres undefined)	2	32*	15	-1%
CCC(c1nnc(SCC(=O)N2CC(=O)Nc3ccccc32)n1Cc1ccccc1)N(C)C (centres undefined)	17	-4	0	-1%
COc1cc(OC)cc(C(=O)N2CCC(N3CCN(c4ccccc4OC)CC3)CC2)c1	-6	0	-53*	-2%
CC(C)C[C@@]12C(=O)N(c3cccc(Br)c3)C(=O)N1[C@H](c1ccc(F)cc1)[C@@H]1C(=O)N(C3CCCCC3)C(=O)[C@@H]12	-5	51*	50	0%
COc1ccc(C(=O)NNC(=S)NC(=O)c2ccco2)cc1	33	2	-58*	-1%
CCC(c1nnnn1-c1ccc2c(c1)OCCO2)N1CCN(C/C=C/c2ccccc2)CC1 (centres undefined)	.	66*	-16	.
O=C(NC(=S)Nc1ccc(CN2CCOCC2)cc1)c1cc2ccccc2o1	-8	2	35	0%
O=S1(=O)CC(N2CCN(CC3CC3)CC2)CN1Cc1ccc(F)cc1 (centres undefined)	.	-9	-9	.
COC(=O)c1c(-c2ccc(N(C)C)cc2)sc2ccc(OC)cc12	-19	134*	175	0%
C[C@H](CO)N1C[C@H](C)[C@@H](CN(C)CC2CC2)Oc2c(NC(=O)C3CC3)cccc2C1=O	.	33*	-15	.
CCOC(=O)/C(=C\c1ccccc1)C(=O)c1cc(C(C)=O)c(Nc2ccccc2)s1	-27	-15	?	0%
Cc1cccc(NC(=O)c2ccc3[nH]c(C)cc(=O)c3c2)c1	.	1	.	.
COc1ccc(N2Cc3ccccc3C2=O)cc1	17	0	-8	-1%
CC(C)C[C@H]1CNC(=S)N1C[C@H]1CCCN1C[C@H](Cc1ccc(O)cc1)N1C[C@H](CC(C)C)N(CCc2ccccc2)C1=S	.	-11	-19	.
CCc1cccc2c(-c3ccccc3)nc(SCC(=O)Nc3ccc(OC)cc3)nc12	.	-5	.	.
O=Nc1ccc(O)c2ncccc12	1	-13	?	3%
CCOC(=O)c1c(C)c(C(=O)NCCc2ccc(OC)cc2)c(C)n1CC	.	6	.	.
COc1ccc(OC2C(=O)N(Cc3ccc(F)cc3)C2c2ccc(OC)c(OC)c2)cc1 (centres undefined)	11	-11	-14	1%
Nc1nc(-c2nonc2N)no1	-1	4	0	0%
Cn1c(COc2ccccc2)nnc1SCCSc1nnc(COc2ccccc2)n1C	-3	-1	11	0%
COc1ccc(OC)c(NC(=O)CCN2CCN(Cc3ccccc3)CC2)c1	-4	-17	?	1%
SMILES	TSHR antag	D3 ag	DRD3 antagonist	B2AR arrestin
Cc1ccc(SCCOCCN2CCc3ccccc3C2)cc1	10	-11	-105*	0%
Cc1cc(NC(=O)CCC(=O)N(CCC(C)C)C(C(=O)NCC2CCCO2)c2ccccc2C)no1 (centres undefined)	-1	41*	-1	-1%
CSc1cccc(CN2CCN(Cc3ccc(F)c(F)c3)C(CCO)C2)c1 (centres undefined)	9	-11	-63*	0%
O=C(CSc1nc2c([nH]c3ccccc32)c(=O)n1-c1ccc(F)cc1)N1CCCCCC1	.	33*	.	.
CCCn1cnnc1CNC(=O)[C@H]1O[C@@H](n2ccc(N)nc2=O)[C@H](O)[C@@H]1O	.	7	2	.
O=C(OCCN1CCCCC1)c1ccccc1Cl	7	1	-68*	0%

High-throughput results as filed in PubChem BioAssay.
